Reference: PubChem BioAssay (NCATS)
Inconclusive results are not listed. Active and inactive are the calls of the source. Calls follow the shape of the dose curve; as a rule, active = well fitted curve in the direction sought with a large enough effect; inconclusive = small, poorly fitted or top-dose-only effect, or another doubt; inactive = no such curve, though single readings can be large; an effect the other way counts as inactive or inconclusive.

What was measured:
[1] = Quantitative High-Throughput drug screen in 47 multiple myeloma cell lines against the NCATS MIPE library collection: KHM11_PLB cell viability assay (AID 1918962); also: nearly all actives have a fitted effect of over 35% in size
Procedure, shortened: (§1)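 Luminescent ATP measurement with CellTiter-Glo gives viability, scaled between DMSO-only wells (100%) and media-only wells (0%). Cells, 500 per well, faced library compounds for 48 hours at 37C.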

[2] = Quantitative High-Throughput drug screen in 47 multiple myeloma cell lines against the NCATS MIPE library collection: JIM3_ECACC cell viability assay (AID 1918963; also: nearly all actives have a fitted effect of over 35% in size)
Procedure, shortened: as §1

[3] = Quantitative High-Throughput drug screen in 47 multiple myeloma cell lines against the NCATS MIPE library collection: JIM1_ECACC cell viability assay (AID 1918964)
Procedure, shortened: (§2)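 Primary qHTS used for cherry-picking: cells at 500/well, library compounds for 48 h (37C, 5% CO2), luminescent ATP assay.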

[4] = Quantitative High-Throughput drug screen in 47 multiple myeloma cell lines against the NCATS MIPE library collection: JJN3_DSMZ cell viability assay (AID 1918966; also: nearly all actives have a fitted effect of over 50% in size)
Procedure, shortened: as §2

[5] = Quantitative High-Throughput drug screen in 47 multiple myeloma cell lines against the NCATS MIPE library collection: H1112_PLB cell viability assay (AID 1918967; also: nearly all actives have a fitted effect of over 30% in size)
Procedure, shortened: as §2

[6] = Quantitative High-Throughput drug screen in 47 multiple myeloma cell lines against the NCATS MIPE library collection: Karpas25_ECACC cell viability assay (AID 1918968; also: nearly all actives have a fitted effect of over 35% in size)
Procedure, shortened: as §2

[7] = Quantitative High-Throughput drug screen in 47 multiple myeloma cell lines against the NCATS MIPE library collection: KMS12PE_JCRB cell viability assay (AID 1918972); also: nearly all actives have a fitted effect of over 30% in size
Procedure, shortened: (§3)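 Steps: seed 500 cells per well; pin-transfer MIPE 4.0 library; incubate 48 h at 37C, 5% CO2, humidified; add CellTiter-Glo, 5 min room temperature; read luminescence.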

[8] = Quantitative High-Throughput drug screen in 47 multiple myeloma cell lines against the NCATS MIPE library collection: KMS21BM_JCRB cell viability assay (AID 1918974); conditions: ATP luminescence, 48 h; viability: at 45.8 µM (top of the series) unless noted
Procedure, shortened: as §2

[9] = Quantitative High-Throughput drug screen in 47 multiple myeloma cell lines against the NCATS MIPE library collection: KMS26_JCRB cell viability assay (AID 1918975); also: nearly all actives have a fitted effect of over 45% in size
Procedure, shortened: (§4)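 CellTiter-Glo luminescence (ATP) after 48 h compound exposure, 37C/5% CO2; 500 cells/well; MIPE 4.0 approved/investigational drugs pinned in; DMSO = 100%, media only = 0% viability.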

[10] = Quantitative High-Throughput drug screen in 47 multiple myeloma cell lines against the NCATS MIPE library collection: NCIH929_DSMZ cell viability assay (AID 1918978); also: nearly all actives have a fitted effect of over 35% in size
Procedure, shortened: (§5)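 Inhibition of viability over 48 h was scored by ATP content (CellTiter-Glo) in 500-cell wells. Zero and full viability were defined by media-only and DMSO-only wells.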

[11] = Quantitative High-Throughput drug screen in 47 multiple myeloma cell lines against the NCATS MIPE library collection: MM1S_ATCC cell viability assay (AID 1918980); also: nearly all actives have a fitted effect of over 45% in size
Procedure, shortened: as §5

[12] = Quantitative High-Throughput drug screen in 47 multiple myeloma cell lines against the NCATS MIPE library collection: MM1R_ATCC cell viability assay (AID 1918981); also: nearly all actives have a fitted effect of over 35% in size
Procedure, shortened: as §5

[13] = Quantitative High-Throughput drug screen in 47 multiple myeloma cell lines against the NCATS MIPE library collection: LP1_DSMZ cell viability assay (AID 1918982); also: nearly all actives have a fitted effect of over 35% in size
Procedure, shortened: as §5

[14] = Quantitative High-Throughput drug screen in 47 multiple myeloma cell lines against the NCATS MIPE library collection: INA6_PLB cell viability assay (AID 1918965; also: nearly all actives have a fitted effect of over 55% in size)
Procedure, shortened: as §3

[15] = Quantitative High-Throughput drug screen in 47 multiple myeloma cell lines against the NCATS MIPE library collection: KMS12BM_JCRB cell viability assay (AID 1918971); also: nearly all actives have a fitted effect of over 35% in size
Procedure, shortened: as §4

[16] = Quantitative High-Throughput drug screen in 47 multiple myeloma cell lines against the NCATS MIPE library collection: KMS20_JCRB cell viability assay (AID 1918973); also: nearly all actives have a fitted effect of over 45% in size
Procedure, shortened: as §2

[17] = Quantitative High-Throughput drug screen in 47 multiple myeloma cell lines against the NCATS MIPE library collection: MMM1_PLB cell viability assay (AID 1918976); also: nearly all actives have a fitted effect of over 35% in size
Procedure, shortened: as §5

[18] = Quantitative High-Throughput drug screen in 47 multiple myeloma cell lines against the NCATS MIPE library collection: OCIMY1_PLB cell viability assay (AID 1918979); also: nearly all actives have a fitted effect of over 35% in size
Procedure, shortened: as §5

[19] = Quantitative High-Throughput drug screen in 47 multiple myeloma cell lines against the NCATS MIPE library collection: KMS27_JCRB cell viability assay (AID 1918970); also: nearly all actives have a fitted effect of over 30% in size
Procedure, shortened: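 Viability inhibition screen, 48 h compound exposure, luminescent ATP read-out.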

[20] = Quantitative High-Throughput drug screen in 47 multiple myeloma cell lines against the NCATS MIPE library collection: MOLP8_DSMZ cell viability assay (AID 1918977); also: nearly all actives have a fitted effect of over 45% in size
Procedure, shortened: as §5

Measured: Potency
Potency is read from the fitted curve at half-maximal effect.

CC[C@H](CO)Nc1nc(NCc2ccccc2)c2ncn(C(C)C)c2n1
inactive: [7]
active: [1] 18.7 µM | [2] 26.4 µM | [3] 6.62 µM | [4] 18.7 µM | [5] 18.7 µM | [6] 20.9 µM | [8] 4.18 µM | [9] 33.2 µM | [10] 10.5 µM | [11] 20.9 µM | [12] 26.4 µM | [13] 26.4 µM

COc1cc2c(Oc3ccc4[nH]c(C)cc4c3F)ncnc2cc1OCCCN1CCCC1
active: [1] 4.69 µM | [2] 9.35 µM | [14] 9.35 µM | [4] 20.9 µM | [5] 8.33 µM | [6] 5.9 µM | [15] 29.6 µM | [7] 2.64 µM | [16] 2.96 µM | [9] 29.6 µM | [17] 23.5 µM | [10] 7.43 µM | [18] 26.4 µM | [11] 18.7 µM | [12] 26.4 µM

CCn1cc(-c2ccnc3[nH]c(-c4cccc(CN(C)C)c4)cc23)c(-c2ccc(NC(=O)N(C)C)cc2)n1
active: [1] 3.32 µM | [2] 5.26 µM | [3] 5.26 µM | [4] 16.6 µM | [5] 14.8 µM | [19] 7.43 µM | [7] 5.26 µM | [16] 4.18 µM | [8] 0.662 µM | [9] 18.7 µM | [17] 14.8 µM | [20] 8.33 µM | [10] 3.32 µM | [11] 5.26 µM

OCc1ccc(-c2ccc(-c3ccc(CO)s3)o2)s1
active: [1] 6.62 µM | [2] 16.6 µM | [4] 16.6 µM | [6] 3.72 µM | [19] 0.0118 µM | [7] 0.235 µM | [16] 1.87 µM | [9] 11.8 µM | [17] 3.72 µM | [20] 20.9 µM | [10] 2.64 µM | [18] 23.5 µM | [11] 6.62 µM | [12] 3.72 µM
inactive: [3]

Cc1ccc(-c2ncn(-c3ccc(Nc4nccc(-c5cccc(N6CCOCC6)c5)n4)cc3)n2)cn1
active: [1] 0.118 µM | [2] 0.235 µM | [3] 0.0662 µM | [4] 0.235 µM | [5] 0.105 µM | [19] 0.0469 µM | [15] 0.0833 µM | [7] 0.059 µM | [16] 0.0833 µM | [8] 0.0296 µM | [9] 0.469 µM | [17] 2.35 µM | [20] 0.0935 µM | [10] 0.264 µM | [18] 0.662 µM | [11] 0.148 µM | [12] 0.105 µM | [13] 0.132 µM

Cc1ccc(C(=O)Nc2ccc(CN3CCN(C)CC3)c(C(F)(F)F)c2)cc1C#Cc1cnc2cccnn12
active: [1] 0.662 µM | [2] 1.87 µM | [14] 0.332 µM | [4] 2.64 µM | [5] 2.09 µM | [19] 2.64 µM | [15] 2.96 µM | [7] 0.833 µM | [16] 0.833 µM | [8] 0.662 µM | [9] 6.62 µM | [17] 7.43 µM | [20] 0.833 µM | [10] 0.935 µM | [18] 14.8 µM | [11] 4.69 µM | [13] 5.9 µM

O=C(C=Cc1cccnc1)NCCCCC1CCN(C(=O)c2ccccc2)CC1
active: [1] 0.0235 µM | [2] 0.001 µM | [14] 0.001 µM | [4] 0.0209 µM | [5] 0.0132 µM | [6] 0.0059 µM | [19] 0.0132 µM | [15] 0.0209 µM | [7] 0.0148 µM | [8] 0.0166 µM | [9] 0.0053 µM | [10] 0.0132 µM | [11] 0.0296 µM
inactive: [20]

c1cc(-c2cnn3cc(-c4ccc(OCCN5CCCCC5)cc4)cnc23)ccn1
inactive: [19] | [7]
active: [1] 1.48 µM | [2] 3.72 µM | [14] 1.87 µM | [4] 8.33 µM | [6] 2.96 µM | [15] 16.6 µM | [16] 2.35 µM | [9] 16.6 µM | [17] 16.6 µM | [20] 10.5 µM | [10] 2.35 µM | [18] 26.4 µM | [11] 16.6 µM | [12] 18.7 µM | [13] 13.2 µM

CCC[C@H](NC(=O)C(C#N)=Cc1cccc(Br)n1)c1ccccc1
active: [1] 1.32 µM | [2] 1.48 µM | [14] 1.32 µM | [4] 2.09 µM | [5] 2.35 µM | [6] 1.48 µM | [19] 7.43 µM | [15] 2.96 µM | [9] 1.48 µM | [17] 2.96 µM | [20] 1.48 µM | [10] 1.05 µM | [18] 6.62 µM | [11] 7.43 µM | [12] 1.66 µM | [13] 5.26 µM
